Cycloheximide cs: counter-screen for Shiga toxin inhibitors: cycloheximide protein synthesis inhibition | max response, % | AID 2314 | cell reporter, cycloheximide protein synthesis inhibition counterscreen | 300,000 tested, 12% active; in the data active means max response mostly above about 13%, no sharp cut-off; inactive means mostly below about 14%; further: read at 38.3 µM for the half of the compounds with a filed dose; 0% is about no effect
Shiga toxin inh: blocks Shiga toxin action in Vero cells; Vero cells, Shiga toxin protein synthesis inhibition reporter; inhibition, % at 38.7 µM; 290,000 tested, 9.2% active; AID 2315; in the data active means inhibition mostly above about 28%, no sharp cut-off; inactive means mostly below about 43%; further: 0% is about no effect
Pf growth 96h: P. falciparum growth inhibition at 96 hours | Potency, µM (series often up to 28.7 µM), for the others: at the top dose activity change, negative = inhibition, actives largely listed as inhibitors | 320,000 tested, 6.9% active | P. falciparum luciferase reporter growth, 96 h; further: potency means the concentration at half of the fitted maximal effect; on the % scale 0 is the no-effect control and ±100 the full control effect
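Erythrocytes infected with luciferase-expressing P. falciparum were dispensed at 2% hematocrit and 0.05% parasitemia (final), then incubated with compounds 96 hours at 37 C in 5% CO2. Luminescence after detection reagent addition reported growth.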
Pf growth 48h: P. falciparum growth inhibition at 48 hours (one generation); P. falciparum luciferase growth in erythrocytes, 48 h; Potency, µM (top dose mostly 28.7 µM), inactives show at the top dose activity change, negative = inhibition, hits mostly inhibitors; 310,000 tested, 5.9% active; AID 504832; further: potency means the concentration at half of the fitted maximal effect; on the % scale 0 is the no-effect control and ±100 the full control effect
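Luciferase-expressing P. falciparum in infected erythrocytes (2% hematocrit, 0.1% parasitemia final) in RPMI 1640/0.5% Albumax were exposed to compound for 48 hours at 37 C, 5% CO2; growth read as luminescence.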
HCMV antiviral: human cytomegalovirus inhibition; HFF cells, HCMV-luciferase reporter, 72 h; hits give low values; activity change, negative = inhibition, % at 57.5 µM; 410,000 tested, 4.5% active; AID 1259415; in the data active means activity change below about -60%; inconclusive means no clear call, values can overlap the other calls; inactive means above about -39%; further: on the % scale 0 is the no-effect control and ±100 the full control effect
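Two-dose cell screen: HFF monolayers treated with compounds and infected with luciferase-expressing HCMV at 1 PFU/cell, 72 h at 37C, then lysed for luciferase measurement.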
* = called active by the depositor; i = inactive; ? = inconclusive; · = no result shown; [ ] = dose if it differs, or a comment. The list is not random: actives were taken first. Their share in the collection is about 20%. Unless noted, the call rests on the fitted dose curve; in most records, active means well fitted inhibition curve with a large enough effect; inconclusive means small, poorly fitted or top-dose-only effect, or another doubt; inactive means no such curve, though single readings can be large or run the other way.

SMILES | Cycloheximide cs | Shiga toxin inh | Pf growth 96h | Pf growth 48h | HCMV antiviral
Cc1cccc(CCNC(=O)C2CCCN(S(=O)(=O)c3ccc4c(c3)oc(=O)n4C)C2)c1 (configuration not stated) | · | · | · | · | -6.7
NC(=O)c1sc2nccc(Nc3ccccc3)c2c1N | 15.0* | 49.2 | -7.4% | ? | ?
COc1ccc2nc(/N=C(\N)NC(=O)N3c4ccccc4Sc4ccccc43)nc(C)c2c1 | -2.2 | 10.7 | ? | ? | ?
CC(C)C12NC(=O)NC(=O)N1CCS2 (configuration not stated) | · | · | · | · | -25.7
Cn1c(=O)[nH]c2ncccc21 | 1.1 | 7.5 | 76.5% | 2.1% | -25.1
COc1cccc(S(=O)(=O)Nc2ccc3c(c2)[C@@H]2C[C@@H](CC(=O)NCc4ccc(Cl)cc4)O[C@@H](CO)[C@@H]2O3)c1 | · | · | · | · | -77.7*
c1ccc(C(c2ccccc2)N2CCN(c3nc4ccccc4n4cnnc34)CC2)cc1 | 2.1 | -24.6 | 1.65µM* | 1.85µM* | -99.1*
COC(=O)c1[nH]c2ccc(C)cc2c1NC(=O)CN1CCN(c2ccc(F)cc2)CC1 | -1.7 | -4.2 | ? | ? | -83.3*
Cc1cccc(NCC(=O)c2c(N)n(C)c(=O)n(C)c2=O)c1C | -2.1 | 4.8 | -17.7% | 37.8% | 24.0
COc1cc(/C=C(\C#N)C(=O)Nc2ccccc2F)ccc1OCCN1CCOCC1 | 25.0* | 13.5 | -9.5% | 63.8% | -24.5
COc1ccc(CC(=O)Nc2nc(C)cs2)cc1OC | -1.1 | -13.3 | 11.7µM* | 6.7% | -69.9*
Fc1ccc(Nc2nc(-c3ccncc3)cs2)cc1 | 38.8* | 80.0* | 26.2% | 45.9% | 71.1
OC(c1ccc(F)c(F)c1)c1nc(-c2cccc3cccnc23)cs1 (configuration not stated) | · | · | · | · | 17.5
CNC(=O)Nc1cccc(C(F)(F)F)c1 | 11.7 | 9.8 | · | 3.1% | -20.8
O=C(OCC(=O)c1ccc([N+](=O)[O-])cc1)/C(=C/c1ccc(Cl)cc1)NC(=O)c1ccccc1 | -1.6 | -8.5 | 26.0% | 14.5% | -64.8*
O=C(Nc1ccccc1Cl)c1cc(C2CCCN(C(=O)C3CCCCC3)C2)on1 (configuration not stated) | · | · | · | · | -5.7
CCOc1ccc(C(=O)/C=C/c2ccccc2C(F)(F)F)cc1 | 21.4* | 21.9 | 8.7% | 20.8% | -11.4
CCN1CCN(CCCNC(=O)c2ccc3c(c2)N(Cc2ccc(C)cc2)CCS3)CC1 | -5.6 | -4.3 | ? | 16.5µM* | ·
CCOC(=O)C1CCN(c2nc3c(C)cccn3c(=O)c2/C=C(\C#N)S(=O)(=O)c2ccccc2)CC1 | -4.6 | -10.0 | ? | 9.28µM* | 3.7
Cc1ccc(-n2c(C)cc(C(=O)CSc3n[nH]c(N)n3)c2C)cc1 | 10.0* | 54.3 | 3.29µM* | ? | -70.1*
Cc1ccccc1-c1nn2c(=O)cc(CN3CCN(C(=O)c4ccccc4Br)CC3)nc2s1 | · | · | · | · | 0.6
Cc1ccc(N/C=C2\CCCCC2=O)nc1 | 57.8* | 106.8* | ? | 0.0% | 18.3
CN(Cc1ccccc1)C(=O)c1ccc(NC(=O)Cc2ccc(NC(=O)C3CCCN(C(=O)C4CC4)C3)cc2)cc1 (configuration not stated) | · | · | · | · | 3.4
O=C(O)c1ccc(-c2nc(-c3ccccc3)cs2)cc1 | 37.4* | 41.4* | i | 160.0% | 30.0
CC(Oc1cc2oc(=O)c3c(c2cc1Cl)CCCC3)C(=O)NCc1ccccn1 (configuration not stated) | -1.2 | 3.2 | 1.7% | 2.8% | 29.6
SMILES | Cycloheximide cs | Shiga toxin inh | Pf growth 96h | Pf growth 48h | HCMV antiviral
COc1ccccc1NS(=O)(=O)c1cc(NC(=O)C(C)C)ccc1N1CCCCC1 | 0.5 | -6.9 | ? | -19.6% | -37.6
Cc1cc(C)nc(NC(=S)Nc2cccc(Cl)c2Cl)c1 | 6.8 | -13.9 | ? | -11.4% | -27.3
COc1ccc(NC(=O)C2CCN(S(=O)(=O)c3ccc4[nH]c(=O)ccc4c3)CC2)c(OC)c1 | · | · | · | · | 7.1
O=C(CSc1ncccn1)NCc1ccc(F)cc1 | 19.3 | 40.6 | -17.6% | 59.4% | 33.6
O=C(Nc1ccc(-c2nc3ccccc3o2)c(O)c1)c1cc(-n2cnnc2)ccc1Cl | 6.3 | 15.1 | -16.0% | 9.28µM* | -94.5*
CCn1c(SCC(=O)Nc2nccs2)nnc1-c1cccnc1 | 31.2* | 18.7 | 20.6% | 11.2% | 74.8
COc1ccccc1NC(=S)N1CCCc2ccccc21 | 5.3 | 6.2 | 84.3% | 79.7% | ?
c1ccc(-c2ccc(-c3nc(-c4ccccn4)no3)cc2)cc1 | -7.7 | -6.3 | ? | · | -94.5*

Assay outcomes from PubChem.
